Laboratory results: PubChem BioAssay AID1259336 (Sattelle Laboratory, UCL Respiratory, Division of Medicine, …, 2017)
Active and inactive are the calls of the source. Rule as the data show it: active = log2 fold change growth below about -1.8; inactive = the rest.

Assay: anthelmintic activity against nematode growth – whole organism, log2 fold change (AID 1259336);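 also: growth scored by imaging after five days at 20 °C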
Settings: C. elegans growth, anthelmintic screen; stronger effect = lower value

log2 fold change growth, active:
COC(=O)Nc1nc2ccc(C(=O)c3ccccc3)cc2[nH]1 -6.04

log2 fold change growth, inactive:
NS(=O)(=O)c1cncc(-c2ccc3nccc(-c4cn[nH]c4)c3n2)c1 -0.501
Nc1ncc(Br)cc1-c1nc2ncc(Cl)cc2[nH]1 0.329
O=C(Nc1c(O)cccc1-c1nc2c(C(=O)O)cccc2o1)c1cc(-c2ccccc2)on1 -0.772
NCCC(O)C(=O)N[C@@H]1C[C@H](N)[C@@H](OC2O[C@H](CN)[C@@H](O)[C@H](O)[C@H]2O)[C@H](O)C1OC1O[C@H](CO)[C@@H](O)[C@H](N)[C@H]1O (some centres undefined) 0.334
Cc1ccc2[nH]c3c(NCCN(C)C)ncnc3c2c1 0.351
Cc1cc(NCC(C)C)c2[nH]nc(-c3ccccc3)c2n1 0.0984
COc1ccc2nccc(NC(=O)C3CCN(CCc4ccc(Cl)cc4)CC3)c2n1 0.423
Nc1ncc(-c2cn[nH]c2)cc1-c1nc2ncc(Cl)cc2[nH]1 -0.454
Cc1ccc2cc([C@@H]3NC(=O)c4ccccc4N3)c(Cl)nc2c1 -0.0454
CC(C)c1ncc(-c2ccncc2)c(C2CCC(CNC(=O)c3cccnc3)CC2)n1 (centres undefined) -0.0296
Cc1cc(Nc2ccncc2)n2nc(C)c(-c3ccccc3Cl)c2n1 -0.496
O=C(NC1CC1)c1ccc(N2CCC(Cc3ccccc3)CC2)nc1 0.0189
CCN(CC)CCCN1CCN(C(=O)c2cccc(-c3noc(C(F)(F)F)n3)c2)CC1 -0.0333
